From PubChem BioAssay
Rab9 prom act: activates the Rab9 promoter; Huh7 Rab9 promoter-luciferase reporter, luminescence, 24 h; Potency, µM (series often up to 9.22 µM), without a hit: top-dose activation, negative = inhibition, usual class: activators; 320,000 tested, 2.8% active; AID 485297; also: % of control where 0% means no effect; nearly all actives have a fitted effect of over 60% in size
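Stable Rab9-luc Huh7, 1500 cells/well, 2 h settle; cmpd in DMSO, 24 h, 37 °C/5% CO2; luciferase reagent 10 min RT; luminescence.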
SMN2 splice up: enhancers of SMN2 splice variant expression; 210,000 tested, 2.8% active; HEK293 SMN2-luciferase splicing reporter, luminescence, 30-36 h; Potency, µM (doses to about 46.1 µM), for inactives: at the top dose activity change, positive = activation, actives largely listed as activators; AID 1458; also: % of control where 0% means no effect; nearly all actives have a fitted effect of over 55% in size
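HEK293 cells carry an SMN2 minigene-luciferase reporter in which exon 7 inclusion puts luciferase in frame. Cells were seeded at 2000 cells/well, attached for 10-12 hours, then exposed to compounds for 30-36 hours at 37C before ONE-Glo luminescence.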
ELG1 genotox: inducers of genotoxicity in HEK293T ELG1-luciferase cells; Potency, µM (highest dose often 46 µM), for the others: at the top dose activity change, positive = activation, most hits filed as activators; 330,000 tested, 1.3% active; HEK293T ELG1-luciferase reporter, luminescence, 16 h; also: % of control where 0% means no effect; nearly all actives have a fitted effect of over 60% in size
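Reporter readout depends on ELG1 protein level, which increases with genetic stress. After 16 hr compound exposure at 37 °C, luciferase activity was quantified using ONE-Glo.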
NPC1 promoter act: NPC1 promoter activation | Huh7 NPC1 promoter luciferase reporter, 24 h | Potency, µM (doses to about 9.22 µM), inactives show at the highest dose activation, most hits filed as activators | 320,000 tested, 2.4% active | AID 485313; also: % of control where 0% means no effect; nearly all actives have a fitted effect of over 60% in size
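Stably transfected Huh7 (NPC1 promoter→luciferase), 1500 cells/well in Opti-MEM + 10% FBS, 2 h settle, then compound 24 h at 37 °C. Luminescence after 10 min with Amplite reagent.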
Luc counter: blocks Kinase-Glo luciferase, a counter-screen artifact. Potency, µM (highest dose often 38.3 µM), for inactives: top-dose activity change, negative = inhibition, usual class: inhibitors. Kinase-Glo luciferase, ATP luminescence, 8 min. 200,000 tested, 0.28% active; also: % is scaled to controls: 0 for no effect and ±100 for the full control effect; nearly all actives have a fitted effect of over 60% in size
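Compound is pinned into ATP-containing buffer (10 uM ATP, imidazole pH 7.2, 7 mM MgCl2). Kinase-Glo luciferase reagent is then added. Light output is recorded following an 8-min room-temperature incubation.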
FLuc modulator: counter-screen for miR-21 project: firefly luciferase inhibitors or activators | P08659 | Potency, µM (titrated, usually from 57.5 µM), without a hit: at the highest dose activity change, negative = inhibition, most hits filed as inhibitors | purified FLuc, Km substrates, luminescence inhibition | 360,000 tested, 6.9% active | AID 588342;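 also: plate controls were vehicle for no effect and reference inhibitor for full effect; nearly all actives have a fitted effect of over 55% in size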
Target sequence (P08659 whole entry, looked up): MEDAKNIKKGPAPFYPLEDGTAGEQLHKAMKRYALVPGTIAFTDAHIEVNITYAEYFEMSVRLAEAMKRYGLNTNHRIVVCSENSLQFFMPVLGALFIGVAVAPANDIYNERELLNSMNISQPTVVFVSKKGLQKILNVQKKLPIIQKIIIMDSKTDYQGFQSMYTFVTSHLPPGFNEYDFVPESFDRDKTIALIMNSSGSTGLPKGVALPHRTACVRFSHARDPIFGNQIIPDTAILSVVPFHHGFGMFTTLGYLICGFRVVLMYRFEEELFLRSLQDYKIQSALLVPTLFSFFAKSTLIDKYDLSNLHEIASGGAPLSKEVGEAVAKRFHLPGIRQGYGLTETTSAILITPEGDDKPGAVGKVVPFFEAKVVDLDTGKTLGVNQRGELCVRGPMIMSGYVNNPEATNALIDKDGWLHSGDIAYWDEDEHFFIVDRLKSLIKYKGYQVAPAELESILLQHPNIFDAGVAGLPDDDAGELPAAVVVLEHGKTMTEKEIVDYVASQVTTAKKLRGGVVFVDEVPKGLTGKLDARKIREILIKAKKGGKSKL
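Purified P. pyralis luciferase, 10 nM final, with Km-level 10 uM D-luciferin and 10 uM ATP in 50 mM Tris acetate pH 7.5, 10 mM Mg acetate, 0.01% Tween-20, 0.05% BSA; 6-point qHTS titration about 60 µM downward; luminescence read.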
Starred values were filed as active, the others as inactive; ? = inconclusive; . = no result given; [ ] = dose if it differs, or a comment. Only some compounds are listed: those with a hit (about 7.3% of all), similar ones and a draw of the others. Calls follow the shape of the dose curve; as a rule, active = well fitted curve in the direction sought with a large enough effect; inconclusive = small, poorly fitted or top-dose-only effect, or another doubt; inactive = no such curve, though single readings can be large; an effect the other way counts as inactive or inconclusive. Potency is read from the fitted curve at half-maximal effect.

SMILES | Rab9 prom act | SMN2 splice up | ELG1 genotox | NPC1 promoter act | Luc counter | FLuc modulator
O=C(c1ccc(-c2nc3ccccc3s2)s1)N1CCOCC1 | ? | . | ? | 0.089µM* | ? | 0.38µM*
Cc1cccc(CC(C)NC(=O)c2cc(COc3ccc(C)c(C)c3)on2)n1 (centres undefined) | ? | . | 18% | ? | . | 21µM*
Cc1ccc(C(=O)Nc2nc(=O)n(C(=O)C3CC3)s2)cc1 | -6% | 19% | 0% | 1% | 4% | 19µM*
N#C/C(=C(/O)c1cc2ccccc2o1)c1nc2ccccc2s1 | ? | . | 3% | 3.2µM* | . | 6.7µM*
CCC(=O)Nc1nnc(-c2ccc(OC)cc2)o1 | 1% | 15% | 7% | 13% | -2% | 24µM*
O=C(CNc1cccc(F)c1)N1CCc2ccccc2C1 | 4.5µM* | . | ? | 3.2µM* | . | 13µM*
Cc1cc(=O)[nH]c(N/N=C/c2ccc(-c3ccc(F)cc3)o2)n1 | ? | . | 9% | 26% | . | 6µM*
Cc1cc(C(=O)N2CCN(c3cccc(C)c3C)CC2)c2c(C)nn(-c3ccccc3)c2n1 | . | . | . | . | . | -4%
Cc1ccnc(NC(=O)/C=C/c2cccs2)c1 | 0.63µM* | 4µM* | ? | 0.63µM* | -17% | 3µM*
O=C(NCCc1ccccc1)c1cccc(Br)c1 | 2µM* | . | ? | 3.5µM* | . | 21µM*
CN(C)S(=O)(=O)c1ccc(C(=O)Nc2nnc(SCC(=O)NCC3CCCO3)s2)cc1 (centres undefined) | 2% | . | 5% | 2% | . | -1%
COc1ccc(CCC(=O)NCc2nc3cccnc3n2Cc2ccccc2)cc1 | . | . | . | . | . | 1%
CCN1C(=O)C2(c3ccccc31)c1c(oc3ccc(F)cc3c1=O)C(=O)N2CCCOC (centres undefined) | . | -2% | . | . | . | -1%
O=C(Nc1cccnc1)c1ccc(F)cc1 | -1% | 6% | 1% | -2% | -2% | -9%
Cc1ccc(-c2cc(C(=O)N3CCN(S(=O)(=O)c4ccc(Br)cc4)CC3)[nH]n2)cc1C | . | . | . | . | . | -3%
CC1=NNC(=O)/C1=C\c1cn(-c2ccccc2)nc1-c1ccc(Cl)cc1 | -51% | -90% | -20% | -48% | -1% | 0%
COc1cccc(C(=O)Nc2nc(C)cs2)c1 | 2.5µM* | 11µM* | 16% | 3.2µM* | -15% | 6.7µM*
O=c1[nH]ncc(N/N=C\c2cccs2)c1Cl | -2% | ? | 21µM* | -5% | -2% | -3%
CCn1ccc2c(OCC(=O)Nc3ccccc3C(F)(F)F)cccc2c1=O | . | . | . | . | . | 3%
O=C(O)/C=C/c1ccccc1Oc1ccc(Cl)cc1Cl | -3% | 3% | 1% | 0% | -2% | 15µM*
COC(=O)C1CCN(C(=O)c2ccc3nc(-c4cccc(OC)c4)oc3c2)CC1 | 2µM* | . | ? | 1.8µM* | . | 21µM*
CCOC(=O)c1csc(N/N=C2\CCCc3ccccc32)n1 | 1% | . | -12% | -1% | . | ?
CCC(=O)Nc1c(-c2ccc3ccccc3c2)nc2ccccn12 | ? | . | 11% | 17% | . | 3.8µM*
Cc1ccc(N2C(=O)CCSC23C(=O)N(Cc2ccc(F)cc2)c2ccccc23)cc1 (centres undefined) | . | . | . | . | . | -18%
CCc1ccccc1Nc1nn2c(=O)c3ccc(C(=O)NC4CCC(C)CC4)cc3nc2s1 (centres undefined) | . | . | . | . | . | 1%
SMILES | Rab9 prom act | SMN2 splice up | ELG1 genotox | NPC1 promoter act | Luc counter | FLuc modulator
Cc1ccc(-c2nn(CC(=O)NC3CCCC3)c3c2cnc2ccc(F)cc23)cc1C | . | . | . | . | . | 0%
COc1ccc(-c2noc(-c3ccccc3-c3ccccc3)n2)cc1 | -7% | -9% | 1% | 0% | 0% | ?
N#Cc1ccsc1NC(=O)c1cccc([N+](=O)[O-])c1 | 12% | -57% | -4% | 7% | 1% | -11%
COc1ccc(NC(=O)c2cc(C3CC3)nc3c2c(C)nn3-c2ccc(C)cc2)cc1OC | . | . | . | . | . | -2%
C[N+](C)(C)CC(=O)N/N=C\c1c(O)ccc2ccccc12 | . | -17%[9.22 µM] | . | . | -2%[7.66 µM] | .
CCC(=O)NC1CCc2cccc(OC)c2C1 (centres undefined) | . | -3% | . | . | . | .
CCOC(=O)c1ccc(N2C(=O)c3n[nH]c(-c4ccco4)c3C2c2ccccc2OC)cc1 (centres undefined) | . | -1% | . | . | . | -10%
CCN(C(=O)c1c(C)oc2ncnc(N3CCCCC3)c12)c1cc(C)ccc1C | . | . | . | . | . | -8%
BrC(=C\c1ccccc1)/C=N/Nc1nc2ccccc2[nH]1 | 18% | -10% | 10% | 21% | -1% | 2.7µM*
C=CCn1cccc(C(=O)Nc2ccc(OCC)cc2)c1=O | ? | -21% | 16% | ? | -3% | 17µM*
C=C(C)Cn1c(SCC(=O)Nc2cccc(C)c2)nc2sc3c(c2c1=O)CCCC3 | . | -19% | . | . | . | 0%
N#Cc1c(NC(=O)c2ccncc2)sc2c1CCC2 | 18% | ? | 20% | 14% | 0% | 13µM*
O=[N+]([O-])c1cccc(/C=N/Nc2nccnc2Cl)c1 | 2µM* | ? | ? | 2.8µM* | 10µM* | 12µM*
ClC(Cl)(Cl)c1nc(N/N=C/c2ccncc2)c2ccccc2n1 | 1% | 2% | -7% | -3% | 4% | -1%
Cc1ccc(NC(=O)c2sc3nc(CCl)[nH]c(=O)c3c2C)c(C)c1 | ? | ? | ? | 22% | 1% | 9.5µM*
COc1cc(NC(=S)NC(=O)c2cccs2)ccc1NC(=O)C(C)C | 27% | 8% | -2% | 19% | -2% | ?
CCOC(=O)c1cccc(NC(=O)NC(C)c2c(-n3cccc3)sc3c2CCN(C)C3)c1 (centres undefined) | . | . | . | . | . | -9%
Cc1ccc(-c2nc3ccsc3c(=O)[nH]2)cc1 | ? | 18µM* | ? | 21% | -16% | 12µM*
